Screening results as filed in PubChem BioAssay.
The full list was thinned out, with hits kept by preference.
Dicer processing: human Dicer pre-microRNA cleavage inhibition | AID 1347074 | z-score at 25 µM | hit rate 6% among 47,000 | Q9UPY3 | cat-ELCCA pre-miR-21 Dicer processing, chemiluminescence; active compounds read high; in the data active means z-score above about 3, passing the limit was not always enough;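 further: plate controls were vehicle for no effect and no enzyme for full effect; higher signal means more uncleaved substrate so more Dicer inhibition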
Numbers without * were called inactive.

SMILES	Dicer processing
Cc1cc(C)c(NC(=S)NC(C)(C)CO)c(C)c1	-0.76
COC(=O)Nc1cc(C)nc2ccccc12	-0.2
COc1ccc(C2CC(=O)C3=C(C2)Nc2ccccc2NC3c2cc(OC)ccc2OC)cc1 (stereo not given)	-0.4
CN1CCN(Cc2c(O)ccc3c(=O)c(-c4ccccc4)c(C(F)(F)F)oc23)CC1	0.54
CCNc1nc(SCc2ccc(F)cc2)nc2sc3c(c12)CCC(C)C3 (stereo not given)	-1.65
CCCN(CCC)C(=O)C1Sc2nnc(C)n2NC1c1ccc(C)cc1 (stereo not given)	-0.18
COc1ccc(C2Oc3ccccc3C3=C2C(c2ccccc2)n2ncnc2N3)cc1 (stereo not given)	-0.3
COc1ccc(S(=O)(=O)N2CCSC2c2cc(OC)ccc2OC)cc1 (stereo not given)	3.71*
COc1ccc(S(=O)(=O)N2CCN(C)CC2)cc1C	4.03*
O=C(NCc1ccccc1)N/N=C/c1cccs1	1.38
Cc1ccc(-n2c(-c3ccc(-n4c(C)ccc4C)cc3)n[nH]c2=S)cc1	2.38
O=C(N/N=C/c1ccccc1Cl)N/N=C/c1ccccc1Cl	3.76*
Cn1cnnc1S/C=C/C(=O)c1ccc(F)cc1	-1.15
Cc1cc(C)c2c(c1)-c1cc(C)nn1C(c1cccc(O)c1)N2 (stereo not given)	1.25
O=C(OCc1ccccc1)C1=NNC2C(=O)N(c3ccccc3)C(=O)C12 (stereo not given)	-0.53
O=C(c1ccco1)c1cn(CCOc2ccc(F)cc2)c2ccccc12	1.61
O=C1CN(S(=O)(=O)c2ccccc2)C(c2ccccc2)c2cc(Br)ccc2N1 (stereo not given)	0.35
CCCOc1ccc(C2c3c(oc4ccccc4c3=O)C(=O)N2c2nc(C)c(C)s2)cc1 (stereo not given)	0.2
C=CCN/C=C(\C#N)S(=O)(=O)c1ccc(Cl)cc1	-0.83
CCOC(=O)CSC(=S)NCc1ccc(C)cc1	-0.75
Cc1ccc(S(=O)(=O)Nc2ccc3[nH]cc(Cl)c3c2)cc1	3.06*
O=C1CC(C(=O)Nc2ccc(Br)cc2)n2c(nc3ccccc32)N1 (stereo not given)	5.06*
O=C(c1ccco1)c1cn(CCOc2ccc(Cl)cc2)c2ccccc12	-0.39
Cc1ccc2nc(C(F)(F)F)cc(N3CCN(/C=C(/C#N)S(=O)(=O)c4cccs4)CC3)c2c1	-1.5
COC(=O)CCSc1nc2c(c(=O)[nH]1)C(C)(C1CCCCC1)Cc1ccccc1-2 (stereo not given)	3.66*
SMILES	Dicer processing
C/S(=N/S(=O)(=O)c1ccc(Cl)cc1)c1ccc(OC(=O)c2ccc(Cl)cc2)cc1 (stereo not given)	0.46
COc1ccc(C2C3=C(CC(c4ccccc4)CC3=O)Nc3nc4ccccc4n32)cc1 (stereo not given)	2.28
Cc1nnc(SCc2ccccc2Cl)[nH]c1=O	3.05*
CC1CCCC(C)N1C(=O)CSc1nc(-c2ccco2)cc(C(F)(F)F)n1 (stereo not given)	0.12
CC(C)NC(=S)Nc1cccc2ccccc12	6.14*
Cc1cc(C)nc(SCC(=O)N2c3ccccc3CCc3ccccc32)n1	1.65
CCN(CC)c1ccc(Nc2nc(-c3ccc(O)cc3O)cs2)cc1	0.74
Clc1ccc(-c2csc(Nc3ccccc3)n2)cc1	0.33
COc1ccc2nc(NC(=O)Oc3ccccc3)sc2c1	0.96
COc1ccc(Br)cc1C1Nc2c(C)cccc2-c2cc(C)nn21 (stereo not given)	2.9
COc1nc2c(c(-c3ccco3)c1C#N)Cc1ccccc1-2	0.65
CCc1cc2c3c(c1)C(C)=CC(C)(C)N3C(=O)C2=O	1.34
O=C(CSc1n[nH]c(=O)n1-c1ccccc1)c1ccc2c(c1)OCCO2	1.23
O=C(O)c1ccc(-n2nnnc2SCc2ccccc2Br)cc1	0.34
CCOc1ccc(-c2nc(C#N)c(N3CC(C)CC(C)C3)o2)cc1 (stereo not given)	-0.62
CN(C)c1ccc(C2N(C)c3ccccc3N2C)cc1	-3.63
COc1ccc(C(=O)Oc2ccc3c(=O)c(Oc4ccccc4Br)coc3c2)cc1	1.39
O=C(c1cnc2ccccn12)C(F)(F)Sc1ccccc1	-0.53
CCOC(=O)C(C(C)=O)c1c([N+](=O)[O-])c(=O)n(-c2ccccc2)c2ccccc12 (stereo not given)	0.94
Nc1nc2nc(-c3cccc(Br)c3)cc(C(F)(F)F)n2n1	4.87*
COc1ccccc1N1C(=O)C2CC(C)=CC(C)C2C1=O (stereo not given)	1.72
C=CCSc1nc2c(c(=O)n1C)C1(CCCC1)Cc1ccccc1-2	1.35
N#Cc1ncoc1-c1ccc(Cl)cc1	2.37
CCOC(=O)c1c(NC(=S)NCc2ccccc2)sc2c1CCN(C(=O)OCC)C2	3.67*
COc1ccc2[nH]c(C(=O)Nc3ccc(Br)c(C)n3)cc2c1	-1.68
SMILES	Dicer processing
CCCn1c(=O)c2[nH]cnc2n(-c2ccc(Cl)cc2)c1=O	1.72
O=C(O)c1[nH]c2ccc([N+](=O)[O-])cc2c1-c1ccccc1	0.06
CCOC(=O)c1cnc2c(c(C)nn2C)c1Sc1cccc(Cl)c1	-3.56
N#Cc1c(-c2ccc(F)cc2)c2c([nH]c1=O)-c1ccccc1CC2	0.96
CN(C)c1nc(C(=O)O)nc(N2CCOCC2)n1	3.38*
Cc1ccc2ccc(C(Nc3ccccn3)c3ccccc3F)c(O)c2n1 (stereo not given)	11.5
CCOc1ccc(Cl)cc1S(=O)(=O)NCc1ccccn1	0.45
O=C(COc1ccccc1Br)c1ccc(O)cc1O	3.16*
CC12N=NCC1C(=O)N(c1cccc(Cl)c1)C2=O (stereo not given)	0.44
